L major viab: reduces viability of Leishmania major promastigotes | resazurin fluorescence viability | inhibition, % at 10 µM | 9% of 200,000 active | AID 1063; in the data active means inhibition above about 50%;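 further: promastigotes grown with compound for 44 hours at 28 °C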
RAM inhibit: inhibitors of the yeast RAM network; S. cerevisiae dse1pr::URA3 reporter, 5-FOA growth OD615, 2 d; analog-sensitive cbk1-as2 kinase mutant strain; inhibition, % at 50 µM; 1.8% of 190,000 active; AID 868;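 active means inhibition above a set limit, 3 SD over mean compound inhibition, cut at about 8.4% in these data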;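 further: inhibition rescues growth on 5-FOA so higher OD means more RAM inhibition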
CHOP inhibitor: CHOP inhibition in unfolded protein response. CHO-K1 CHOP-promoter luciferase, tunicamycin-induced, 15-18 h. inhibition, % at 10 µM. 3.8% of 220,000 active;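 active means compounds that reduced the stress-induced luciferase reporter signal by more than about 70% of percent inhibition, limit read from the data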
WT yeast gro inh: growth inhibition of WT yeast, mitochondrial fusion screen; inhibition, % at 10 µM; mitochondrial fusion phenotypic screen, WT strain; 2.1% of 190,000 active; in the data active means inhibition above about 58%; tested in S. cerevisiae
Large screens that a line does not name were inactive. Compounds with a hit are over-represented: about 13% of the library has one in this group of screens.

c1ccc(-c2nc(-c3nccc4ccccc34)oc2-c2ccccc2)cc1	none (no result: L major viab, RAM inhibit, WT yeast gro inh)
Nc1c(C(=O)O)sc2nc3c(cc12)CCCC3	none (no result: L major viab, RAM inhibit, WT yeast gro inh)
COC(=O)c1c(NC(=O)CSc2ncnc3[nH]ncc23)sc2c1CCC2	CHOP inhibitor 77
COc1ccc(OCCNC2CCCC2)cc1	L major viab 61
Cc1cccc(N2CCN(C(=O)c3ccc(CS(=O)(=O)c4ccccc4C)o3)CC2C)c1 (configuration not stated)	L major viab 59 (no result: CHOP inhibitor)
O=C1NC(=O)/C(=C/c2ccccn2)S1	none (no result: L major viab, RAM inhibit, WT yeast gro inh)
CCOc1ccc(CCNC(=O)CCS(=O)(=O)c2ccc(OC)cc2)cc1OCC	none
CCC1CC(/C(C)=N/NC(N)=O)OC1=O (configuration not stated)	none
COc1cccc(/C=C/C(=C2/C(=O)N(c3ccccc3)N=C2C)c2ccccc2)c1OC	L major viab 94.7
Cc1cc(NC(=S)NC(=O)c2ccccc2)ccc1-c1cc2ccccc2oc1=O	none
Cc1cc(/C=C2\SC(=Nc3ccc(F)cc3)NC2=O)c(C)n1-c1ccc(S(N)(=O)=O)cc1	L major viab 57.1, CHOP inhibitor 77.4
CC(C)(C)c1ccc(OCc2ccc(C(=O)NCc3cccnc3)o2)cc1	none
CC(C)(C)NC(=O)COC(=O)CCC(=O)c1cccs1	none
Cc1ccc(NC(=O)Cn2cncc2-c2ccc([N+](=O)[O-])cc2)cc1C	CHOP inhibitor 81
CC(=O)c1sc(NC(=O)COc2ccc(C(C)C)c(C)c2)nc1C	CHOP inhibitor 77
COc1cc(/C=C/c2nnc3c4ccccc4ncn23)cc(OC)c1OC	none
NC(=O)CC(NC(=O)Cc1cccc2ccccc12)c1ccc(NCCc2ccccc2F)c([N+](=O)[O-])c1 (configuration not stated)	CHOP inhibitor 91.0 (no result: L major viab, RAM inhibit, WT yeast gro inh)
COc1ccc(NC(=O)Cc2ccc(C)c(C)c2)cc1Cl	none
C=CCN1C2CCCC1CC(NC(=O)Nc1cc(C)cc(C)c1)C2 (configuration not stated)	none
CN(C)CCN(C(=O)c1ccc(N2C(=O)CCC2=O)cc1)c1nc2cc3c(cc2s1)OCO3	none
C=CCn1c(N)c(C(=O)OCCC)c2nc3ccccc3nc21	L major viab 100
Cc1cnn(C(=S)NCC2CCCO2)c1 (configuration not stated)	none
O=C(CNCc1ccccc1)Nc1ccc(Oc2ccccc2)cc1	RAM inhibit 10.9
Cc1cc(=O)oc2cc(NC(=O)CC3(CC(=O)O)CCCC3)ccc12	none (no result: L major viab, RAM inhibit, WT yeast gro inh)
Cc1ccsc1/C=N/NC(=O)C1C(=O)NCC1c1ccccc1 (configuration not stated)	none (no result: L major viab, RAM inhibit, WT yeast gro inh)
C=CCNc1nc2c(c(=O)[nH]c(=O)n2C)n1CCCCC	CHOP inhibitor 71
Cc1sc2nc(CN3CCOCC3)[nH]c(=S)c2c1C	none
COC(=O)c1cc2oc3ccccc3c2n1CC(=O)Nc1ccccc1OC	L major viab 83
Cc1cccc(C)c1NS(=O)(=O)c1ccc(NC(=O)c2ccc(Cl)c([N+](=O)[O-])c2)cc1	CHOP inhibitor 73
Cn1c(=O)c(=O)n(C)c2cc(S(=O)(=O)Nc3ccc4c(c3)OCCO4)ccc21	L major viab 64
COc1ccc(C(=O)NC(=S)Nc2cc(C)ccn2)cc1[N+](=O)[O-]	L major viab 62.1
Cc1ccc(S(=O)(=O)Oc2ccccc2/C=N/NC(N)=S)cc1	RAM inhibit 9.1
CCCn1c(SCC(=O)N2CCCC(C)C2)nnc1-c1cccnc1 (configuration not stated)	none
COc1ccc(NS(=O)(=O)c2cccc(C(=O)N/N=C/c3cccs3)c2)cc1	L major viab 53
OC1(c2ccccc2)CCN(Cc2ccccc2)CC1	L major viab 82.9
COc1ccc(-n2ncc(Cl)c(Cl)c2=O)cc1	L major viab 82
O=C(Nc1ccc(C(=O)O)cc1)/C(=C\c1ccc2c(c1)OCO2)NC(=O)c1ccc(Br)cc1	RAM inhibit 10.7
CSc1ccc(/C=C/C(=O)c2ccc(NC(C)=O)cc2)cc1	L major viab 57
CCc1ccc(NC(=O)CNS(=O)(=O)c2c(C)noc2C)cc1	none
COc1ccc(N(C)S(=O)(=O)c2cccc(C(=O)Nc3cc(OC)ccc3OC)c2)cc1	L major viab 82
COC(=O)c1ccc2c(c1)S(=O)(=O)NC(=NCc1ccco1)S2	L major viab 95.8
CC1(C)SC(=S)N(NC(=O)Nc2cccc3ccccc23)C1N(O)C(=O)Nc1ccccc1 (configuration not stated)	CHOP inhibitor 100
Cc1no[n+]([O-])c1COc1ccc(/C=N/n2nnnc2N)cc1	L major viab 57
NS(=O)(=O)c1cccc(NC(=O)c2cccnc2Oc2ccccc2)c1	none (no result: L major viab, RAM inhibit, WT yeast gro inh)
Cc1ccc(NC(=O)CSc2nc3c(cc2C#N)C(=O)CCC3)cc1S(=O)(=O)N(C)C	RAM inhibit 8.5
CCOc1ccc(NC(=S)/C(=C(\[O-])c2ccc(C)c([N+](=O)[O-])c2)[n+]2ccccc2)cc1	none
Cc1ccc2cc(C#N)c(SCC(=O)N3CCCc4ccccc43)nc2c1C	RAM inhibit 9.2
Cc1ccccc1Cn1cc(NC(=O)c2noc3c2CC(C(C)(C)C)CC3)cn1 (configuration not stated)	CHOP inhibitor 86
O=C(c1ccc2c(c1)OCO2)N1CCC(Cc2ccccc2)CC1	none (no result: L major viab, RAM inhibit, WT yeast gro inh)
O=S(=O)(CCSc1nc2ccccc2o1)c1nc2ccccc2s1	L major viab 98.3 (no result: CHOP inhibitor)
CC(C)(C)C(C(Oc1ccc(Cl)cc1)n1cncn1)n1nnnc1C(c1cccc(Cl)c1)N1CCCCC1 (configuration not stated)	L major viab 65
S=C(NCc1cccc(Cl)c1)NC1CCCCC1	WT yeast gro inh 66
CSc1nc2c(c(=O)n1C)SC(C)C2 (configuration not stated)	none
CCOC(=O)C1(CCOc2ccccc2)CCN(Cc2cccs2)CC1	none
Cc1ccc(NC(=O)CCN2C(=O)c3cccc4cccc(c34)C2=O)cc1	none
O=C(Nc1ncccn1)c1cc(-c2cccc(Br)c2)nc2ccccc12	L major viab 83
CCN(c1ccccc1)S(=O)(=O)c1ccc(NC(=S)NC(=O)c2cccs2)cc1	L major viab 85
Cc1cc(=O)oc(C)c1C(=O)NCc1cccnc1	none
O=C(COC(=O)C1=COCCO1)Nc1ccc(OC(F)F)cc1	none
Cc1cc(C)cc(NC(=S)NC2CC3CCCC(C2)N3C2CC2)c1 (configuration not stated)	L major viab 55
CCN(c1ccccc1)S(=O)(=O)c1ccc(C(=O)NCC(c2cccs2)N(C)C)cc1 (configuration not stated)	L major viab 90
CC(CCc1ccccc1)NC(=O)c1nnc(Cc2ccc(Cl)cc2)o1 (configuration not stated)	RAM inhibit 8.7
c1ccc(OCc2nc(-c3ccccc3)no2)cc1	none
S=C(c1cn(CCOc2ccccc2)c2ccccc12)N1CCCC1	L major viab 98.4, WT yeast gro inh 70.5
